From PubChem BioAssay AID1159580 (chemical genetic matrix, 2015)
The campaign covered roughly 5,500 compounds. About 2,000 (36%) were called active. About 18% were inconclusive and are not listed. Cut-off read from the data, not from the text of the source: active = normalized growth mostly below about 0.91 (no sharp cut-off); inconclusive = no clear call, values can overlap the other calls; inactive = mostly above about 0.92. The list shows a part of the results.

Assay: chemical genetic growth profiling, strain panel (AID 1159580);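 note: tested at 20 µM; growth read once vehicle control cultures reached saturation at 30 °C; 1 = growth at the plate median or of vehicle wells; lower values mean less growth of the strain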
Conditions: growth OD

Measured: normalized growth

CC1(C)C2CC(=O)[C@]3(C)C(CC[C@@]4(C)[C@H](c5ccoc5)OC(=O)[C@H]5O[C@]543)[C@@]2(C)C=C[C@@H]1O (some centres not stated)
inactive: S. cerevisiae deletion strains, locus YBR021W, strain FUR4, active compounds read low 0.944 | S. cerevisiae deletion strains, locus YBR229C, strain ROT2, active compounds read low 1.02 | S. cerevisiae deletion strains, locus YCL029C, strain bik1, active compounds read low 1 | S. cerevisiae deletion strains, locus YDL035C, strain GPR1, active compounds read low 1.02 | S. cerevisiae deletion strains, locus YDL074C, strain BRE1, active compounds read low 1.01 | S. cerevisiae deletion strains, locus YDL101C, strain DUN1, active compounds read low 0.994 | S. cerevisiae deletion strains, locus YDL134C, strain PPH21, active compounds read low 0.982 | S. cerevisiae deletion strains, locus YDL185W, strain tfp1, active compounds read low 1.01 | S. cerevisiae deletion strains, locus YDL192W, strain arf1, active compounds read low 1.01 | S. cerevisiae deletion strains, locus YDR101C, strain arx1, active compounds read low 0.993 | S. cerevisiae deletion strains, locus YDR150W, strain NUM1, active compounds read low 1.01 | S. cerevisiae deletion strains, locus YDR162C, strain NBP2, active compounds read low 1.01 | S. cerevisiae deletion strains, locus YDR318W, strain mcm21, active compounds read low 0.99 | S. cerevisiae deletion strains, locus YDR388W, active compounds read low 1.01 | S. cerevisiae deletion strains, locus YDR502C, strain sam2, active compounds read low 0.967 | S. cerevisiae deletion strains, locus YEL061C, strain CIN8, active compounds read low 1.01 | S. cerevisiae deletion strains, locus YER110C, active compounds read low 0.986 | S. cerevisiae deletion strains, locus YER155C, strain BEM2, active compounds read low 1.01 | S. cerevisiae deletion strains, locus YER167W, strain BCK2, active compounds read low 1.02 | S. cerevisiae deletion strains, locus YGL078C, strain dbp3, active compounds read low 0.981 | S. cerevisiae deletion strains, locus YGL086W, strain mad1, active compounds read low 0.989 | S. cerevisiae deletion strains, locus YGL248W, strain PDE1, active compounds read low 0.998 | S. cerevisiae deletion strains, locus YGR135W, strain pre9, active compounds read low 0.931 | S. cerevisiae deletion strains, locus YGR252W, strain gcn5, active compounds read low 0.844 | S. cerevisiae deletion strains, locus YHR030C, strain SLT2, active compounds read low 1.02 | S. cerevisiae deletion strains, locus YHR079C, strain IRE1 (second series), active compounds read low 0.99 | S. cerevisiae deletion strains, locus YHR094C, strain hxt1, active compounds read low 0.999 | S. cerevisiae deletion strains, locus YHR129C, strain ARP1, active compounds read low 1.01 | S. cerevisiae deletion strains, locus YHR200W, strain rpn10, active compounds read low 0.975 | S. cerevisiae deletion strains, locus YIL066C, strain RNR3, active compounds read low 1.04 | S. cerevisiae deletion strains, locus YIL073C, strain SPO22, active compounds read low 1.02 | S. cerevisiae deletion strains, locus YIL125W, strain kgd1, active compounds read low 0.995 | S. cerevisiae deletion strains, locus YIR030C, strain dcg1, active compounds read low 0.996 | S. cerevisiae deletion strains, locus YJL095W, strain BCK1, active compounds read low 1 | S. cerevisiae deletion strains, locus YJL134W, strain LCB3, active compounds read low 1.01 | S. cerevisiae deletion strains, locus YJL168C, strain set2, active compounds read low 0.993 | S. cerevisiae deletion strains, locus YJL187C, strain SWE1 (second series), active compounds read low 0.981 | S. cerevisiae deletion strains, locus YJR043C, strain POL32, active compounds read low 1.03 | S. cerevisiae deletion strains, locus YKL009W, strain mrt4, active compounds read low 0.988 | S. cerevisiae deletion strains, locus YKL068W, active compounds read low 1.01 | S. cerevisiae deletion strains, locus YKL085W, strain MDH1 (second series), active compounds read low 1.01 | S. cerevisiae deletion strains, locus YKL085W, strain MDH1, active compounds read low 1.01 | S. cerevisiae deletion strains, locus YKR001C, strain vps1, active compounds read low 1 | S. cerevisiae deletion strains, locus YLR039C, strain RIC1, active compounds read low 1.18 | S. cerevisiae deletion strains, locus YLR058C, strain SHM2, active compounds read low 0.996 | S. cerevisiae deletion strains, locus YLR102C, strain apc9, active compounds read low 1 | S. cerevisiae deletion strains, locus YLR262C, strain YPT6, active compounds read low 1.16 | S. cerevisiae deletion strains, locus YLR268W, strain sec22, active compounds read low 1 | S. cerevisiae deletion strains, locus YLR330W, strain CHS5, active compounds read low 1 | S. cerevisiae deletion strains, locus YLR371W, strain rom2, active compounds read low 1.01 | S. cerevisiae deletion strains, locus YLR418C, strain cdc73, active compounds read low 0.936 | S. cerevisiae deletion strains, locus YML016C, strain PPZ1, active compounds read low 1.03 | S. cerevisiae deletion strains, locus YML032C, strain rad52, active compounds read low 0.998 | S. cerevisiae deletion strains, locus YML124C, strain tub3, active compounds read low 0.995 | S. cerevisiae deletion strains, locus YMR078C, strain ctf18, active compounds read low 0.998 | S. cerevisiae deletion strains, locus YMR223W, strain ubp8, active compounds read low 0.97 | S. cerevisiae deletion strains, locus YMR263W, strain SAP30, active compounds read low 0.986 | S. cerevisiae deletion strains, locus YMR307W, strain GAS1, active compounds read low 1.1 | S. cerevisiae deletion strains, locus YNL067W, strain RPL9B, active compounds read low 0.97 | S. cerevisiae deletion strains, locus YNL128W, strain TEP1, active compounds read low 1.02 | S. cerevisiae deletion strains, locus YNL233W, strain BNI4, active compounds read low 0.975 | S. cerevisiae deletion strains, locus YNL250W, strain rad50, active compounds read low 0.986 | S. cerevisiae deletion strains, locus YNL271C, strain bni1, active compounds read low 1 | S. cerevisiae deletion strains, locus YNL298W, strain CLA4, active compounds read low 1.01 | S. cerevisiae deletion strains, locus YNL307C, strain MCK1, active compounds read low 1 | S. cerevisiae deletion strains, locus YNL322C, strain KRE1, active compounds read low 1.01 | S. cerevisiae deletion strains, locus YNR052C, strain pop2, active compounds read low 0.967 | S. cerevisiae deletion strains, locus YOL012C, strain htz1 1.21 | S. cerevisiae deletion strains, locus YOL147C, strain pex11, active compounds read low 0.993 | S. cerevisiae deletion strains, locus YOR061W, strain CKA2, active compounds read low 1.02 | S. cerevisiae deletion strains, locus YOR069W, strain VPS5, active compounds read low 1 | S. cerevisiae deletion strains, locus YOR136W, strain idh2, active compounds read low 0.985 | S. cerevisiae deletion strains, locus YOR144C, strain elg1, active compounds read low 1 | S. cerevisiae deletion strains, locus YOR184W, strain ser1, active compounds read low 0.993 | S. cerevisiae deletion strains, locus YOR316C, strain cot1, active compounds read low 1.01 | S. cerevisiae deletion strains, locus YPL241C, strain CIN2, active compounds read low 1.01 | S. cerevisiae deletion strains, locus YPR119W, strain clb2, active compounds read low 0.997 | S. cerevisiae deletion strains, locus YPR141C, strain kar3, active compounds read low 1.01 | S. cerevisiae deletion strains, locus YPR163C, strain tif3, active compounds read low 0.987 | S. cerevisiae deletion strains, locus YPR167C, strain met16, active compounds read low 0.985 | S. cerevisiae deletion strains, strain wtn01, active compounds read low 0.998 | S. cerevisiae strains, strain wild type, active compounds read low 1.01
